Source: PubChem
MLLE-PAM2 inh: blocks PAM2 peptide binding to the PABP1 MLLE domain. AID 588489. 360,000 tested, 0.36% active. GST-MLLE / FITC-PAM2 fluorescence polarization. P11940. inhibition, % at 20 µM; in the data active means inhibition above about 35%, passing the limit was not always enough;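 further: plate controls were DMSO wells with GST-MLLE for no effect and wells lacking GST-MLLE protein for full effect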
ALR H2O2 inh: blocks human ALR sulfhydryl oxidase activity; purified ALR, DTT oxidation, H2O2 HRP-luminol luminescence; P55789; inhibition, % (no concentration beside the values); 290,000 tested, 3.8% active; AID 485317;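 active means mean replicate inhibition above about 79%, with every replicate also reaching it, limit read from the data; inconclusive means only one of the two criteria met; inactive means mean below limit and not every replicate reaching it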
Target sequence (P55789 whole entry, looked up): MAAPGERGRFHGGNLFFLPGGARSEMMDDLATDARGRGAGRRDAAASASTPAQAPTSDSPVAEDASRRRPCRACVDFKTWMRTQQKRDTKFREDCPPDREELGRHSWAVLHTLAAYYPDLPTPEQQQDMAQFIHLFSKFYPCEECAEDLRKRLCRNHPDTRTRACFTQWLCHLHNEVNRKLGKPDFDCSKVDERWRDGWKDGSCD
SUMO HTRF inh: SUMOylation inhibition; P63279; inhibition, % at 35 µM; HTRF SUMOylation assay, SAE1/SAE2 + UBC9, in vitro; AID 2006; 290,000 tested, 0.36% active; in the data active means inhibition above about 50%, passing the limit was not always enough; inconclusive means no clear call, values can overlap the other calls
Target sequence (P63279 whole entry, looked up): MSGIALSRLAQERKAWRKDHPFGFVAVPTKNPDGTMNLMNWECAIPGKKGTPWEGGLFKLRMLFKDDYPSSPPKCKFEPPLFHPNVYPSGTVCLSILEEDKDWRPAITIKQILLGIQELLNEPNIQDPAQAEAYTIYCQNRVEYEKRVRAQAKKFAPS
PABP FP inh: blocks human PABP binding to poly(A) RNA | P11940 | fluorescence polarization | inhibition, % at 35 µM | 290,000 tested, 1% active | AID 2014;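 further: calls also rest on retests at 20 µM and on dose response follow-up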
eIF4H inh: inhibitors of RNA binding by human eIF4H. eIF4H fluorescence polarization binding assay. 290,000 tested, 0.94% active. AID 2012. inhibition, % at 35 µM. Q15056;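 further: calls also rest on retests at 20 µM and on dose response follow-up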
Efflux pump inh: inhibitors of Candida antifungal efflux pumps expressed in yeast; S. cerevisiae Candida pump triplex, Nile Red efflux; inhibition, % at 10 µM; 330,000 tested, 0.44% active; AID 485275;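 active means plate passing quality check with inhibition over a set limit, or well fluorescence over plate mean plus 4 SD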;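 further: Nile Red retained in pooled yeast measured as flow cytometry median fluorescence; 0% = buffer negative control and 100% = Enniatin B positive control; higher means more Nile Red kept so more efflux inhibition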
An asterisk follows results filed as active. Compounds with a hit are over-represented: about 4.7% of the library has one in this group of screens. Unless noted, how the calls were made is not given here.

For CC(=O)Nc1ccc(S(=O)(=O)NC(C)C(=O)NCCc2ccc(F)cc2)cc1 (stereo not given) the results were MLLE-PAM2 inh -8.6, ALR H2O2 inh 98.3*, SUMO HTRF inh 3.7, PABP FP inh -12.5, eIF4H inh -0.3 and Efflux pump inh -0.1.
`COc1ccc(NC(=O)CSc2nncs2)cc1S(=O)(=O)N1CCCCC1` gave MLLE-PAM2 inh -5.9, ALR H2O2 inh -5.2 and Efflux pump inh -0.3.
Screening COc1cccc(NC(=O)CN(C)C(=O)c2c(C)nn(CC(C)C)c2Cl)c1 returned MLLE-PAM2 inh 13.6, ALR H2O2 inh -2.5 and Efflux pump inh -0.1.
N#C/C(=C\c1ccc(-c2ccc(Br)cc2)o1)C(=O)NCCc1c[nH]c2ccccc12 was read as MLLE-PAM2 inh -30.3, ALR H2O2 inh -9.2, SUMO HTRF inh -0.7, PABP FP inh -5.7, eIF4H inh -14.5 and Efflux pump inh 0.1.
`Cn1c(SCC(=O)c2ccccc2)ncc(C(=O)Nc2ccccc2)c1=O` gave MLLE-PAM2 inh 34.6, ALR H2O2 inh 97.9* and Efflux pump inh 0.1.
`CCN1C(=O)CC(C(=O)NC)SC1=Nc1cc(Cl)c(O)c(Cl)c1` (stereo not given) gave MLLE-PAM2 inh 5.6, ALR H2O2 inh 98.9*, SUMO HTRF inh 1.3, PABP FP inh 3.8, eIF4H inh -5.4 and Efflux pump inh -0.1.
Screening CCOC(=O)c1c(C)[nH]c(C)c1C(=O)COC(=O)CCc1ccccc1 returned MLLE-PAM2 inh 12.4, ALR H2O2 inh 6.9 and Efflux pump inh 0.1.
Screening Cc1ccc(NC2CCCN(C(=O)CSc3ccncc3)C2)cc1C (stereo not given) returned MLLE-PAM2 inh 18.3, ALR H2O2 inh 98.2*, SUMO HTRF inh -3.8, PABP FP inh -6.4, eIF4H inh -7.9 and Efflux pump inh 0.0.
`O=C(CN1C(=O)NC2(CCCC2)C1=O)Nc1nc2ccc(F)cc2s1` gave MLLE-PAM2 inh -8.1, ALR H2O2 inh -3.0 and Efflux pump inh -0.1.
For O=C(O)CSc1nnc(-c2ccc(Cl)cc2Cl)n1Cc1ccccc1 the results were MLLE-PAM2 inh -103.8, ALR H2O2 inh 0.0, SUMO HTRF inh 7.9, PABP FP inh -12.2, eIF4H inh -18.5 and Efflux pump inh -0.1.
`CCOC(=O)c1ccccc1NC(=O)Cn1c(=O)n(Cc2ccccc2)c(=O)c2c(C)c(C)sc21` gave MLLE-PAM2 inh -10.5, ALR H2O2 inh -2.8, SUMO HTRF inh 7.8, PABP FP inh -1.5, eIF4H inh -6.8 and Efflux pump inh 0.2.
C/C(=N\NS(=O)(=O)c1ccc(Cl)cc1)c1ccc(O)cc1 was read as MLLE-PAM2 inh 3.1, ALR H2O2 inh 95.7*, SUMO HTRF inh -26.3, PABP FP inh -0.2, eIF4H inh -5.7 and Efflux pump inh 0.0.
`O=C(Nc1ccccc1)c1ccc(OC(=O)c2ccccc2)cc1` gave MLLE-PAM2 inh -14.3, SUMO HTRF inh 16.6, PABP FP inh -9.0, eIF4H inh 0.6 and Efflux pump inh 0.0.
COc1ccc(NC(=O)c2cc3c(s2)CCC3)cc1S(=O)(=O)N1CCOCC1 was read as MLLE-PAM2 inh -2.5, ALR H2O2 inh 98.6*, SUMO HTRF inh 30.7, PABP FP inh 27.3, eIF4H inh 100.2* and Efflux pump inh 0.0.
`CCC1CCCCN1CCCNC(=O)CS(=O)Cc1nc(-c2ccc(OC)c(OC)c2)oc1C` (stereo not given) gave MLLE-PAM2 inh 0.8, ALR H2O2 inh 99.6*, SUMO HTRF inh 6.4, PABP FP inh 7.2, eIF4H inh -2.4 and Efflux pump inh 0.0.
For O=C(O)c1cccc(-n2cccc2/C=C2/NC(=O)N(c3cccc(Cl)c3)C2=O)c1 the results were MLLE-PAM2 inh -66.7, SUMO HTRF inh 15.8, PABP FP inh 81.0*, eIF4H inh 96.6* and Efflux pump inh -0.1.
CN[C@H](C)C(=O)NC[C@H]1O[C@@H](n2cnc3c(N)ncnc32)[C@H](O)[C@@H]1O was read as MLLE-PAM2 inh 3.9 and Efflux pump inh 0.3.
`O=C(C1CC1)N1CCc2cc(S(=O)(=O)NCCCN3CCCCC3)ccc21` gave MLLE-PAM2 inh 10.0, ALR H2O2 inh 0.3, SUMO HTRF inh -2.4, PABP FP inh 1.2, eIF4H inh -0.1 and Efflux pump inh 0.1.
`COc1ccc2[nH]c3c(=O)n(Cc4ccc(C(=O)NCC5CCCO5)cc4)c(=S)[nH]c3c2c1` (stereo not given) gave MLLE-PAM2 inh -36.1, SUMO HTRF inh 15.7, PABP FP inh active, eIF4H inh 61.4* and Efflux pump inh 0.0.
Screening COc1ccc(C=NNC(=O)c2cc(C)oc2C)cc1O returned MLLE-PAM2 inh 5.2, ALR H2O2 inh 98.9* and Efflux pump inh -0.1.
Screening COc1ccc(/C=N/NC(=O)c2ccccc2O)cc1Cn1cc(Cl)cn1 returned MLLE-PAM2 inh -4.2, ALR H2O2 inh 79.5*, SUMO HTRF inh 8.4, PABP FP inh -9.7, eIF4H inh 5.8 and Efflux pump inh 0.1.
Screening O=C(c1cc(C2CC2)on1)N1CCN(c2ccccc2)CC1 returned MLLE-PAM2 inh -0.7, ALR H2O2 inh 85.8*, SUMO HTRF inh 20.5, PABP FP inh -8.2, eIF4H inh 4.6 and Efflux pump inh -0.1.
For CCOC(=O)C1=CN(Cc2ccco2)S(=O)(=O)NC1c1ccc(F)c(Cl)c1 (stereo not given) the results were MLLE-PAM2 inh -2.7 and Efflux pump inh -0.5.
Screening CC(=O)N1c2ccc(S(=O)(=O)NCC3CCC(C(=O)N4CC(C)CC(C)C4)CC3)cc2CC1C (stereo not given) returned MLLE-PAM2 inh 6.8, ALR H2O2 inh -7.0, SUMO HTRF inh 5.5, PABP FP inh 4.0, eIF4H inh -3.0 and Efflux pump inh 0.0.
`COC(=O)c1cc(C(=O)OC)cc(-n2c(C)cc(C(=O)CC#N)c2C)c1` gave MLLE-PAM2 inh -2.9, ALR H2O2 inh 26.2, SUMO HTRF inh 16.0, PABP FP inh 87.3*, eIF4H inh 59.2* and Efflux pump inh 0.0.
`O=C(O)CSc1c[nH]c2ccccc12` gave MLLE-PAM2 inh 16.8, ALR H2O2 inh 98.5*, SUMO HTRF inh 5.7, PABP FP inh 14.5, eIF4H inh -4.6 and Efflux pump inh 0.1.
COc1cc(OC)c([N+](=O)[O-])cc1/C=N/NC(=O)c1ccncc1 was read as MLLE-PAM2 inh 22.0, ALR H2O2 inh 30.2, SUMO HTRF inh 11.7, PABP FP inh 11.8*, eIF4H inh 58.7* and Efflux pump inh -0.2.
For O=C1NC(=O)/C(=C/c2ccccc2Cl)N1 the results were MLLE-PAM2 inh -125.2, ALR H2O2 inh 69.4, SUMO HTRF inh 15.8, PABP FP inh 12.6, eIF4H inh -3.3 and Efflux pump inh 0.0.
For O=C(NCc1ccccc1Cl)C(=O)NCC1OCCN1S(=O)(=O)c1ccc(F)cc1 (stereo not given) the results were MLLE-PAM2 inh 3.7, ALR H2O2 inh -7.1, SUMO HTRF inh 12.5, PABP FP inh -10.3, eIF4H inh -3.3 and Efflux pump inh -2.2.
`Cc1cc2nc(-c3ccc(SCC(=O)NC(C)C)nc3)[nH]c2cc1C` gave ALR H2O2 inh -4.0, SUMO HTRF inh 23.1, PABP FP inh 2.3, eIF4H inh -7.6 and Efflux pump inh 0.0.
For O=C(OCc1ccc(Cl)cc1Cl)c1ccncc1 the results were MLLE-PAM2 inh -8.6, ALR H2O2 inh -0.1, SUMO HTRF inh -11.9, PABP FP inh 12.3, eIF4H inh -8.0 and Efflux pump inh -0.1.
